According to PubChem BioAssay (NCI):
The panel holds about 83,000 compounds, 20% with a hit somewhere; the sample as a whole holds those more often.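 Activity criterion: percent growth below 10, measured after cells in 96-well plates were exposed to a single compound concentration for 48 hours.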 Calls of active or inactive are those of the source.

Columns and labels:
Assay in all cases: NCI-60 one-dose screen, 48 h (100 = growth as untreated, 0 = no growth, -100 = all killed)
Settings in all cases: 10 µM unless noted
NCI-H23 lung = tested on: NCI-H23 lung
NCI-H322M lung = tested on: NCI-H322M lung
HOP-62 NSCLC = tested on: HOP-62 NSCLC
NCI-H460 lung = tested on: NCI-H460 lung
NCI-H522 lung = tested on: NCI-H522 lung
A549/ATCC NSCLC = tested on: A549/ATCC NSCLC
786-0 renal = tested on: 786-0 renal
COLO 205 colon = tested on: COLO 205 colon
DU-145 prostate = tested on: DU-145 prostate
K-562 leukemia = tested on: K-562 leukemia
MALME-3M melanoma = tested on: MALME-3M melanoma
MDA-MB-231 breast = tested on: MDA-MB-231 breast
RXF 393 renal = tested on: RXF 393 renal
SF-268 CNS = tested on: SF-268 CNS
SF-295 CNS = tested on: SF-295 CNS
SF-539 CNS = tested on: SF-539 CNS
UACC-257 melanoma = tested on: UACC-257 melanoma
M14 melanoma = tested on: M14 melanoma

Measured: growth

COc1ccc(CNc2c3ccccc3nc3ccc(OC)cc23)cc1
active: NCI-H460 lung 6.48% | COLO 205 colon -51.4% | K-562 leukemia 0.27% | MALME-3M melanoma 7.06% | RXF 393 renal -2.57% | SF-539 CNS 8.46% | UACC-257 melanoma 6.58%
inactive: NCI-H23 lung 21.4% | NCI-H322M lung 23.5% | HOP-62 NSCLC 34.1% | NCI-H522 lung 26.2% | A549/ATCC NSCLC 14.6% | 786-0 renal 15% | DU-145 prostate 20% | MDA-MB-231 breast 23.6% | SF-268 CNS 40.2% | SF-295 CNS 19.4% | M14 melanoma 19.5%

O=C1/C(=C/c2cc(F)cc(F)c2)Cc2cc(F)cc(F)c21
inactive: NCI-H23 lung 101% | NCI-H322M lung 75.9% | HOP-62 NSCLC 95.1% | NCI-H460 lung 103% | NCI-H522 lung 83.3% | A549/ATCC NSCLC 102% | 786-0 renal 99.8% | COLO 205 colon 107% | DU-145 prostate 104% | K-562 leukemia 83.8% | MALME-3M melanoma 86% | MDA-MB-231 breast 95.1% | RXF 393 renal 93.1% | SF-268 CNS 91.4% | SF-295 CNS 95% | SF-539 CNS 89.8% | UACC-257 melanoma 113% | M14 melanoma 82.6%

O=c1oc2ccccc2cc1-c1cc(-c2ccc(-c3cc(-c4cc5ccccc5oc4=O)nc(-c4cc5ccccc5oc4=O)c3)cc2)cc(-c2cc3ccccc3oc2=O)n1
inactive: NCI-H23 lung 98.5% | NCI-H322M lung 108% | HOP-62 NSCLC 93.3% | NCI-H460 lung 106% | NCI-H522 lung 97% | A549/ATCC NSCLC 101% | 786-0 renal 107% | COLO 205 colon 103% | DU-145 prostate 107% | K-562 leukemia 94.8% | MALME-3M melanoma 98.3% | MDA-MB-231 breast 94.4% | RXF 393 renal 118% | SF-268 CNS 104% | SF-295 CNS 111% | SF-539 CNS 93.2% | UACC-257 melanoma 103% | M14 melanoma 103%

CN1CCC2(CC1)N=C(SCC(=O)Nc1cnc3ccccc3c1)C(c1ccc(Br)cc1)=N2
inactive: NCI-H23 lung 63.5% | NCI-H322M lung 50.8% | HOP-62 NSCLC 38.9% | A549/ATCC NSCLC 24.2% | DU-145 prostate 21.8% | RXF 393 renal 24.3% | SF-268 CNS 35.9% | SF-295 CNS 28% | SF-539 CNS 51.6%
active: NCI-H460 lung 3.34% | NCI-H522 lung -17.5% | 786-0 renal -81.7% | COLO 205 colon -76.2% | K-562 leukemia -61.5% | MALME-3M melanoma -75.5% | MDA-MB-231 breast -40.5% | UACC-257 melanoma -61.2% | M14 melanoma -83.8%
